From PubChem
GLS inh: blocks human kidney-isoform glutaminase activity; GLS enzymatic activity, qHTS titration; Potency, µM (series often up to 45.5 µM), hits mostly inhibitors; actives 0.21% (n = 410,000)
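Glutamate formation by hKGA was monitored fluorometrically using coupled glutamate oxidase, HRP and Amplex Red. Substrate was added as 1 mM L-glutamine solution; incubation was 30 min at RT after an initial read.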
GLP-1R agonist: activates the human GLP-1 receptor; actives 0.007% (n = 380,000); Potency, µM (titrated, usually from 45.6 µM), most hits filed as activators; HEK293 GLP-1R CRE-luciferase, luminescence, 4-6 h; cells express a hypersensitive GLP-1R form; P43220
KCNH2 3.1 inh: KCNH2 3.1 (human) potassium channel inhibition; activity change, % (tested at about 1.8 µM); actives 0.95% (n = 340,000); U2OS KCNH2 3.1, thallium flux FluxOr; stronger effect = lower value;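 active = maximum activity change below -70%; inconclusive = maximum activity change from -70% to -50%; inactive = maximum activity change above -50%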;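 note: thallium influx rate constant from kinetic fluorescence after stimulation buffer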
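We transduce U2OS cells with the mutant 3.1 virus, culture them overnight, load FluxOr with Red40 quencher for 45 min, then add stimulation buffer and read kinetically for 2 min to derive a normalized rate constant.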
KCNH2 WT inh: inhibitors of human wildtype KCNH2 potassium channel. Q12809. activity change, % at 1.84 µM. actives 0.37% (n = 340,000). U2OS, BacMam KCNH2, thallium flux FluxOr; stronger effect = lower value;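 active = maximum activity change below -70%; inconclusive = maximum activity change between -70% and -50%; inactive = maximum activity change above -50%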
Target sequence (Q12809 whole entry, looked up): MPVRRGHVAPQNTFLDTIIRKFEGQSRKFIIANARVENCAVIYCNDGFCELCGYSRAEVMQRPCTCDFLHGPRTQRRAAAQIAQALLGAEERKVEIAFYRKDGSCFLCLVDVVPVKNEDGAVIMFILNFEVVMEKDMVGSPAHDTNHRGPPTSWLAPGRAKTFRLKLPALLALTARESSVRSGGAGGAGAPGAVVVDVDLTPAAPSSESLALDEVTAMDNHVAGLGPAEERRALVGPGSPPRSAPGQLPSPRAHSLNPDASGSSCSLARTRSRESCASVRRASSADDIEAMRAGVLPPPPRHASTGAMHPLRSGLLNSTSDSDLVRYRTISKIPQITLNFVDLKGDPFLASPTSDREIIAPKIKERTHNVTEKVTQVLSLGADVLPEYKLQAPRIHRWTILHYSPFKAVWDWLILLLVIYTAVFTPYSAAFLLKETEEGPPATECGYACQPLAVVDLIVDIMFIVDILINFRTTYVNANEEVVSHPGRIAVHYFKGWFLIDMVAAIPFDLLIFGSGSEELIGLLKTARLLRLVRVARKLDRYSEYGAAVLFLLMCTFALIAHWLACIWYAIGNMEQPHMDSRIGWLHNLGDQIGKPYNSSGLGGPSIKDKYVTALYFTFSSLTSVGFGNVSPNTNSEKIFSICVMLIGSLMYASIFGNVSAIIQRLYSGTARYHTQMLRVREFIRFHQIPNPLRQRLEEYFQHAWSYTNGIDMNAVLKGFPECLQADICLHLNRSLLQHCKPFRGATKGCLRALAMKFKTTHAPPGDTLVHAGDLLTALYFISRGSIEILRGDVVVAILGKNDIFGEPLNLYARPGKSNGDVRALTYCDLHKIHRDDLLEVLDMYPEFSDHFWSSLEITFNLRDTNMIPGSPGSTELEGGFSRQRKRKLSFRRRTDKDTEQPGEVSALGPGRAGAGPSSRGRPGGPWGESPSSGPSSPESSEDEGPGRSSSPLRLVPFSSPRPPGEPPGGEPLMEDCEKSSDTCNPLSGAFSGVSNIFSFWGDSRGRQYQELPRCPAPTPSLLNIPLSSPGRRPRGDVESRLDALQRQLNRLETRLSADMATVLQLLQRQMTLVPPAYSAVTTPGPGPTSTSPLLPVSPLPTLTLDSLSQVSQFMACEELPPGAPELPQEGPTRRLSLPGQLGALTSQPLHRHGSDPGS
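U2OS cells transduced with wild-type KCNH2 virus are loaded with FluxOr dye for 45 min, and thallium flux is measured in kinetic reads before and after stimulation buffer. Rate constants are normalized to DMSO controls.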
HEK293 tox: cytotoxicity in counter-screen for GLP-1R inverse agonists. HEK293 cAMP-luciferase reporter cells, luminescence, 24 h. Potency, µM (highest dose often 38.3 µM), usual class: inhibitors. actives 0.13% (n = 410,000);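 note: loss of luciferase light is scored as toxicity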
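MLSMR compounds, 24 hr on cells at 37 deg C/5% CO2; luminescence after luciferase reagent (12 min RT). Inhibition counted as the undesired cytotoxic outcome.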
GLP-1R inv ag: acts as inverse agonist at human GLP-1 receptor. P43220. actives 1.6% (n = 410,000). AID 624417. Potency, µM (highest dose often 38.3 µM), hits mostly inhibitors. HEK293 GLP-1R CRE-luciferase, luminescence, 24 h; GLP-1R form is constitutively active; note: nearly all actives have a fitted effect of over 55% in size
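Cells are plated, allowed 12 hours at 37 deg C, then treated with compounds for 24 hr before luciferase detection reagent is added and luminescence is read after 12 min at room temperature. The HEK293 line carries constitutively active GLP-1R with a cAMP-responsive reporter.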
Each line names hits and unclear results; the compound was inactive in the other large screens. Rows were chosen to be rich in hits. Some 2.8% of all compounds tested hit in one or more screens of this group. Unless noted, calls come from the whole dose curve; as a rule, active = well fitted curve in the direction sought with a large enough effect; inconclusive = small, poorly fitted or top-dose-only effect, or another doubt; inactive = no such curve, though single readings can be large; an effect the other way counts as inactive or inconclusive.

CCCCCSc1nc2sc3c(c2c(=O)n1-c1ccc(OC)cc1)CCN(C(C)=O)C3	none (no result: KCNH2 3.1 inh, KCNH2 WT inh)
COCC1CCN(C(=O)c2oc3c(F)cccc3c2C)C1 (configuration not stated)	none
Cc1cccc(NC(=S)NC(=O)c2cccs2)n1	GLP-1R agonist inconclusive, HEK293 tox inconclusive, GLP-1R inv ag 10µM
Cc1cccc(NC(=O)C(C)OC(=O)CNC(=O)C2CCCCC2)c1 (configuration not stated)	KCNH2 WT inh -144
COc1ccc(Nc2nc(N)c([N+](=O)[O-])c(N3CCCC3)n2)cc1	GLP-1R agonist inconclusive
Nc1cc(=O)nc(SCC(=O)Nc2cccc(Cl)c2)n1CCc1ccccc1	none (no result: KCNH2 3.1 inh, KCNH2 WT inh)
CCC1CCc2nc3sc(C(=O)Nc4ccc(C)cc4)c(N)c3cc2C1 (configuration not stated)	none (no result: GLP-1R agonist, KCNH2 3.1 inh, KCNH2 WT inh)
Clc1ccccc1C1=Nn2c(nnc2-c2ccncc2)SC1	GLP-1R inv ag 1.1µM
CCc1cccc(NC(=O)C(Cc2ccccc2)n2cccc2)c1 (configuration not stated)	GLP-1R inv ag inconclusive (no result: GLP-1R agonist, KCNH2 3.1 inh, KCNH2 WT inh)
C[C@H](CO)N1C[C@H](C)[C@H](CN(C)C(=O)Nc2ccc(F)cc2)OCc2ccccc2-c2c(n(C)c3ccccc23)C1=O	GLP-1R inv ag 10µM
CC(C)Cn1c(-c2ccccc2)nc2ccccc2c1=O	GLP-1R inv ag 2.8µM
Cc1ccc(SCCCCN2CCNCC2)cc1	GLP-1R inv ag 2.82µM
O=C(C1=COCCO1)N1CCN(S(=O)(=O)c2cccc(Cl)c2Cl)CC1	GLP-1R inv ag inconclusive
COc1cccc(CN2CCC(n3nccc3NC(=O)CCCc3ccccc3)CC2)c1O	GLP-1R inv ag inconclusive
COc1ccc(-c2c[n+]3c4n2CCCCC4=C(c2ccc(Br)cc2)C3)cc1	KCNH2 3.1 inh -169, GLP-1R inv ag inconclusive
COc1ccc(-c2cn[nH]c2-c2ccc(OCc3ccccc3)cc2O)cc1	HEK293 tox inconclusive, GLP-1R inv ag 3.5µM
COc1cccc(CN2CCN(Cc3cccc(Oc4ccccc4)c3)CC2)c1OC	HEK293 tox inconclusive, GLP-1R inv ag 6.3µM
CC(=C/c1ccccc1)/C=N/NC(=O)c1nnn(-c2nonc2N)c1CN1CCC(C)CC1	GLP-1R inv ag 4µM
CC1=C(C(=O)Nc2ccc(Cl)cc2)C(c2ccccc2)n2ncc(C(=O)Nc3ccccc3)c2N1 (configuration not stated)	GLP-1R inv ag inconclusive (no result: GLP-1R agonist, KCNH2 3.1 inh, KCNH2 WT inh)
OC(CN1CCCCC1)c1cc(-c2ccccc2)on1 (configuration not stated)	none (no result: KCNH2 3.1 inh, KCNH2 WT inh, HEK293 tox, GLP-1R inv ag)
O=C(Cn1cc(SCc2c(F)cccc2Cl)c2ccccc21)N1CCCCC1	none (no result: GLP-1R agonist, KCNH2 3.1 inh, KCNH2 WT inh)
COc1ccc(C)cc1NC(=O)c1ccc(CN2CCN(c3ccccc3)CC2)cc1	KCNH2 3.1 inh -104.1, GLP-1R inv ag inconclusive
Cc1cc(OCC(=O)OCC(=O)N(C)Cc2ccccc2C)ccc1Cl	none
COc1ccc2ccc(O)c(CN3CCN(S(=O)(=O)c4cccc(C(F)(F)F)c4)CC3)c2c1	GLP-1R inv ag inconclusive
Cc1ccc(C)c(CS(=O)(=O)c2cn(CC(=O)N(C(C)C)C(C)C)c3ccccc23)c1	none (no result: GLP-1R agonist, KCNH2 3.1 inh, KCNH2 WT inh)
Cc1cc2oc(C(=O)N(Cc3ccc(N(C)C)cc3)Cc3ccco3)c(C)c2cc1Cl	none (no result: GLP-1R agonist, KCNH2 3.1 inh, KCNH2 WT inh)
O=C1N(Cc2cccc(Cl)c2)C[C@@H]2C[C@@H](c3cccc4ncccc34)N3CCC[C@@]123	GLP-1R inv ag 10µM
Cc1ccc(/C=N/Nc2nc3ccccc3s2)o1	GLS inh 8.9µM, HEK293 tox inconclusive, GLP-1R inv ag inconclusive
Cc1cc(C)cc(NC(=S)Nc2cccc3cnccc23)c1	KCNH2 WT inh -227.5
CCc1c(C)nc(SC/C=C/c2ccccc2)[nH]c1=O	GLP-1R agonist inconclusive, KCNH2 3.1 inh -119.7
CC(C)CCc1noc(CN(C)CCC2CCOCC2)n1	none
CCOC(=O)c1noc2ncnc(Nc3cccc(OC)c3)c12	none (no result: GLP-1R agonist, KCNH2 3.1 inh, KCNH2 WT inh)
CC(NS(=O)(=O)OCC(Cl)(Cl)Cl)c1ccc(C(C)(C)C)cc1 (configuration not stated)	HEK293 tox inconclusive, GLP-1R inv ag 5.6µM
CCc1ccc([C@@H]2CC=C(C(=O)O)[C@H](c3ccccc3)N2S(=O)(=O)c2ccc(C)cc2)cc1	none
Cc1ccc2c(CN3CCN(Cc4ccc5c(c4)OCO5)CC3)cc(=O)oc2c1C	none
O=C(NNC1=C(C(=O)C(F)(F)F)CCC1)c1ccccc1O	GLP-1R inv ag 2.82µM
Cc1ccc(NC(=O)C2CCCN(c3nnc(-n4c(C)ccc4C)s3)C2)cc1Cl (configuration not stated)	none (no result: GLP-1R agonist, KCNH2 3.1 inh, KCNH2 WT inh)
COCCCNC(=O)CCc1c(C)nc2nc(-c3cc(OC)cc(OC)c3)nn2c1C	none (no result: KCNH2 3.1 inh, KCNH2 WT inh)
COC(=O)c1cc2c(cc1NC(=O)c1c(C)nn(-c3ccc(C)cc3)c1-n1cccc1)OCO2	none (no result: GLP-1R agonist, KCNH2 3.1 inh, KCNH2 WT inh)
NC(=O)Cc1ccc(Nc2nnc(-c3ccc(O)cc3)c3ccccc23)cc1	GLS inh 11µM
Cc1ccc2cc3cc(C(=O)N4CC(C)CC(C)C4)oc3nc2c1 (configuration not stated)	GLS inh inconclusive, GLP-1R inv ag 7.94µM
Cc1ccccc1Cn1c2ccccc2c2cnn(CC(=O)NC(C)CCc3ccccc3)c(=O)c21 (configuration not stated)	none (no result: GLP-1R agonist, KCNH2 3.1 inh, KCNH2 WT inh)
